Test [1] is described as follows: Quantitative High-Throughput drug screen in 47 multiple myeloma cell lines against the NCATS MIPE library collection: FR4_PLB cell viability assay (AID 1918924; also: nearly all actives have a fitted effect of over 35% in size). The method in brief: (§1)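 CellTiter-Glo luminescence (ATP) after 48 h compound exposure, 37C/5% CO2; 500 cells/well; MIPE 4.0 approved/investigational drugs pinned in; DMSO = 100%, media only = 0% viability.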

Test [2] is described as follows: Quantitative High-Throughput drug screen in 47 multiple myeloma cell lines against the NCATS MIPE library collection: Delta47_JCRB cell viability assay (AID 1918925; also: nearly all actives have a fitted effect of over 45% in size). The method, boiled down:
(§2)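 Myeloma cell lines, 500 cells per well, exposed to MIPE 4.0 library compounds for 48 h at 37C, 5% CO2. Viability from ATP by CellTiter-Glo luminescence; normalised to DMSO (100%) and media-only (0%) wells.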

Test [3] is described as follows: Quantitative High-Throughput drug screen in 47 multiple myeloma cell lines against the NCATS MIPE library collection: ARP1_JJKsccF8 cell viability assay (AID 1918928; also: nearly all actives have a fitted effect of over 40% in size). The method, boiled down: (§3)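 Luminescence from CellTiter-Glo, taken after 5 min at room temperature, reports cellular ATP as viability. Cells (500 per well) had been treated 48 h at 37 °C with MIPE 4.0 compounds, scaled between DMSO and medium-only controls.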

Test [4] can be described thus: Quantitative High-Throughput drug screen in 47 multiple myeloma cell lines against the NCATS MIPE library collection: Karpas620_DSMZ cell viability assay (AID 1918959). Also: nearly all actives have a fitted effect of over 30% in size. The method in brief: as §1
A short description of test [5]: Quantitative High-Throughput drug screen in 47 multiple myeloma cell lines against the NCATS MIPE library collection: KMM1_JCRB cell viability assay (AID 1918960). Also: nearly all actives have a fitted effect of over 30% in size. The method, boiled down:
as §3

The nature of test [6]: Quantitative High-Throughput drug screen in 47 multiple myeloma cell lines against the NCATS MIPE library collection: ARD_JJKsccE7 cell viability assay (AID 1918929). The method, boiled down: as §2
Test [7] in a line: Quantitative High-Throughput drug screen in 47 multiple myeloma cell lines against the NCATS MIPE library collection: AMO1_DSMZ cell viability assay (AID 1918927; also: nearly all actives have a fitted effect of over 30% in size). The method in brief: as §2
Test [8] is described as follows: Quantitative High-Throughput drug screen in 47 multiple myeloma cell lines against the NCATS MIPE library collection: EJM_DSMZ cell viability assay (AID 1918926; also: nearly all actives have a fitted effect of over 30% in size). The method, boiled down: as §2

Records with an inconclusive call do not appear. A number with no mark means an inactive call. Calls of active or inactive are those of the source. Calls follow the shape of the dose curve; as a rule, active = well fitted cell-killing curve with a large enough effect; inconclusive = small, poorly fitted or top-dose-only effect, or effect the other way; inactive = no such curve, though single readings can be large or run the other way.
Potency is read from the fitted curve at half-maximal effect.

Turning to `CN(C)CC[C@H](c1ccc(Cl)cc1)c1ccccn1`, the Potency result in test [1], in test [2], in test [3], in test [4] and in test [5] was “inactive” in each case.
As to `COc1cc2c(cc1O)CCC1C2CC[C@@]2(C)C1CC[C@@H]2O` (some centres not stated), the Potency in test [1] was 0.743 µM (active); in test [2], 2.64 µM (active). In addition, in test [6], the Potency result is “inactive”.
For the molecule `Cc1cnn(C)c1C(=O)Nc1cc(Nc2ccc3c(C=Cc4ccccn4)n[nH]c3c2)ccc1F`, the Potency was 20.9 µM (active) in test [1]; 8.33 µM (active) in test [2]; 9.35 µM (active) in test [7]; 4.18 µM (active) in test [6]; 20.9 µM (active) in test [4].
In the case of `COc1ccnc2[nH]cc(C(=O)C(=O)N3CCN(C(=O)c4ccccc4)C[C@@H]3C)c12`, the Potency entry in test [1], in test [8], in test [7] and in test [4] was “inactive” each time. Besides, the Potency in test [3] was 16.6 µM (active).
For `CC(=O)N[C@H]1[C@@H]([C@H](O)[C@H](O)CO)OC(C(=O)O)=C[C@@H]1N=C(N)N`, the Potency entry in test [1], in test [8], in test [7], in test [3] and in test [4] was “inactive” throughout.
As to `Cc1ccc(O)c(C(CCN(C(C)C)C(C)C)c2ccccc2)c1` (configuration not stated), the Potency entry in test [1], in test [7], in test [3], in test [6], in test [4] and in test [5] was “inactive” in each case. Further, in test [8], the Potency was 0.0017 µM (active).
For `C[C@@H]1[C@H](C)CC[C@]2(C(=O)O)CC[C@]3(C)C(=CC[C@@H]4[C@@]5(C)C[C@@H](O)[C@H](O)[C@@](C)(CO)[C@H]5CC[C@]43C)[C@@H]12`, the Potency result in test [1], in test [8], in test [7], in test [3], in test [6] and in test [4] was “inactive” in each case. Further, in test [5], the Potency result is “inactive”.
On to `C[C@]12CCC(=O)C=C1[C@@H]1CC1[C@H]1[C@H]3[C@@H]4C[C@H]4[C@@]4(CCC(=O)O4)[C@@]3(C)CC[C@H]12` (some centres not stated), for which the Potency entry in test [1], in test [2] and in test [8] was “inactive” in each case. In addition, the values for the Potency in test [6] and in test [5] were 18.7 µM (active) and 20.9 µM (active), respectively.
As for `NC(=O)c1ncn([C@@H]2O[C@H](CO)[C@@H](O)[C@@H]2O)c1N`, the Potency entry in test [1], in test [8], in test [7], in test [3], in test [6] and in test [4] was “inactive” each time.
`Cc1ccc([N+](=O)[O-])cc1S(=O)(=O)N(C)N=Cc1cnc2ccc(Br)cn12`: the Potency in test [1] was 0.0166 µM (active); in test [8], 0.0235 µM (active); in test [7], 0.0148 µM (active); in test [3] it was 0.0264 µM (active); in test [6], 0.0118 µM (active); in test [4], 0.0264 µM (active). Further, the Potency in test [5] is 0.0118 µM (active).
With `NC(=O)c1ncn([C@@H]2O[C@H](CO)[C@@H](O)[C@@H]2O)c1O`, the figures for the Potency in test [1] and in test [3] were 18.7 µM (active) and 13.2 µM (active), respectively. For the same molecule, the Potency entry in test [8], in test [7], in test [6], in test [4] and in test [5] was “inactive” in each case.
`OCC(O)C(O)C(O)CO` (configuration not stated): the Potency entry in test [1], in test [2], in test [8], in test [6] and in test [4] was “inactive” in each case.
Turning to `O=C(C=CC#Cc1cccc(NS(=O)(=O)c2ccccc2)c1)NO`, the Potency in test [1] was 1.18 µM (active); in test [2], 1.18 µM (active); in test [8], 5.9 µM (active); in test [3], 0.372 µM (active); in test [6], 1.18 µM (active); in test [4], 1.87 µM (active). Besides, in test [5], the Potency is 0.526 µM (active).
As to `NC1=N[C@H]2[C@H](CS[C@H]2CCCCC(=O)O)N1`, the Potency result in test [1], in test [8], in test [7] and in test [3] was “inactive” each time.
Consider `OCc1ccccc1O[C@@H]1O[C@H](CO)[C@H](O)[C@H](O)[C@H]1O`, for which the Potency result in test [1], in test [6], in test [4] and in test [5] was “inactive” throughout. The Potency in test [2] is 13.2 µM (active); in test [8], 10.5 µM (active).
With `N#Cc1ccc(COC[C@H]2O[C@@H](n3c(NCc4ccc(Cl)c(Cl)c4)nc4c(N)ncnc43)[C@@H](O)[C@@H]2O)cc1`, the Potency in test [1] was 13.2 µM (active); in test [2], 16.6 µM (active); in test [3], 6.62 µM (active); in test [6], 5.26 µM (active); in test [4], 0.418 µM (active); in test [5], 5.26 µM (active).
As for `O=C(C[C@@H]1CC=CCCC(=O)O[C@H](c2ccccc2)CNC1=O)NCc1ccc(Cl)cc1`, the Potency is 16.6 µM (active) in test [1], 10.5 µM (active) in test [2] and 0.0012 µM (active) in test [8]. Further, the Potency result in test [4] and in test [5] was “inactive” throughout.
For the molecule `Nc1ncn([C@@H]2O[C@H](CO)[C@@H](O)[C@@H]2O)c(=O)n1`, the Potency was 4.69 µM (active) in test [1]; 13.2 µM (active) in test [8]; 1.48 µM (active) in test [7]; 5.26 µM (active) in test [3]; 2.35 µM (active) in test [6]; 4.69 µM (active) in test [4]. The Potency in test [5] was 1.18 µM (active).
Consider `C=CC1=C(C(=O)O)N2C(=O)[C@@H](NC(=O)C(=NO)c3csc(N)n3)[C@H]2SC1`, for which the Potency entry in test [1], in test [2], in test [8], in test [3], in test [4] and in test [5] was “inactive” each time.
Take `CC(=CC(=O)Nc1ccccc1C(=O)O)c1ccc2ccccc2c1`: the Potency result in test [1] is “inactive”. Moreover, the Potency in test [2] and in test [6] was 14.8 µM (active) in each case.
For `CN1CCCN(C(=O)c2cccc(-c3ccc(C=C4C(=O)Nc5ccc(Cl)cc54)o3)c2)CC1`, the Potency in test [1] is 26.4 µM (active); in test [2], 20.9 µM (active); in test [7], 7.43 µM (active); in test [6] it was 8.33 µM (active); in test [4] it was 9.35 µM (active); in test [5], 18.7 µM (active).

The values above are taken from PubChem BioAssay (NCATS).
